Experimental data: PubChem BioAssay (NCATS)
Values joined by “and” are separate entries in the source; they are usually repeats but may differ in a detail not shown here. Equal values may be shown once. Results filed as inconclusive are left out. A call without a number means that no potency is given here. Active and inactive are the calls of the source. Calls follow the shape of the dose curve; as a rule, active = well fitted curve in the direction sought with a large enough effect; inconclusive = small, poorly fitted or top-dose-only effect, or another doubt; inactive = no such curve, though single readings can be large; an effect the other way counts as inactive or inconclusive.

Molecular target: Guanine nucleotide-binding protein G(i) subunit alpha-1 (Homo sapiens) (UniProt P63096)
Sequence (P63096 whole entry, looked up): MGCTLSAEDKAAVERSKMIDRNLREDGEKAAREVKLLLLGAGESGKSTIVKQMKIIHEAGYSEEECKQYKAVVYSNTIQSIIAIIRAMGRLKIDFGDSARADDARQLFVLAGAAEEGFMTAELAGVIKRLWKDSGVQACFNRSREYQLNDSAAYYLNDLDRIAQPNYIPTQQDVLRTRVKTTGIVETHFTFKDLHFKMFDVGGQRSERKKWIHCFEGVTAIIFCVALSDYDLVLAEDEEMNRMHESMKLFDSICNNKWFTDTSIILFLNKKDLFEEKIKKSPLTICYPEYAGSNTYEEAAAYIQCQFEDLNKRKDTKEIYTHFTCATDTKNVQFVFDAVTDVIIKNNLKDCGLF
Test: qHTS Assay for Inhibitors of RGS12 GoLoco Motif Activity (Green Fluorophore) (AID 879);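 also: negative values mean loss of peptide binding seen as reduced polarization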
Conditions: Galphai1/FITC-RGS12 GoLoco peptide, fluorescence polarization; series mostly up to 57.1 µM
Summary of the method: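 A drop in FITC polarization marked displacement of the FITC-tagged RGS12 GoLoco peptide (10 nM) from Gαi1 (50 nM). Compounds were incubated 10 min at room temperature in Tris pH 7.5 buffer containing 150 mM NaCl, 0.1 mM GDP and 0.05% NP40; unlabeled peptide titration served as control.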
With `CO[C@]1(C2=NCCN2)COc2ccccc2O1` the outcome was “inactive”. In the case of `CC(C)(C)NC[C@H](O)c1ccc(O)c(CO)c1`, the outcome is reported as “inactive”. For `Cc1ccc(/C(=C/CN2CCCC2)c2ccccn2)cc1`, the outcome was “inactive”. In the case of `Fc1ccc(C(c2ccc(F)cc2)N2CCN(C/C=C\c3ccccc3)CC2)cc1`, the outcome is reported as “inactive”. For `COc1ccccc1N1CCN(C[C@@H](O)COc2cccc3ccccc23)CC1`, the outcome was “inactive”. In the case of `CC#C[C@]1(O)CC[C@H]2[C@@H]3CCC4=CC(=O)CCC4=C3[C@H](c3ccc(N(C)C)cc3)C[C@@]21C`, the outcome is reported as “inactive”. With `CC(=O)N[C@@H](C(=O)O)C(C)(C)SN=O` the outcome was “inactive”.

Molecular target: Cytochrome P450 2C9 (Homo sapiens) (UniProt P11712)
Sequence (P11712 whole entry, looked up): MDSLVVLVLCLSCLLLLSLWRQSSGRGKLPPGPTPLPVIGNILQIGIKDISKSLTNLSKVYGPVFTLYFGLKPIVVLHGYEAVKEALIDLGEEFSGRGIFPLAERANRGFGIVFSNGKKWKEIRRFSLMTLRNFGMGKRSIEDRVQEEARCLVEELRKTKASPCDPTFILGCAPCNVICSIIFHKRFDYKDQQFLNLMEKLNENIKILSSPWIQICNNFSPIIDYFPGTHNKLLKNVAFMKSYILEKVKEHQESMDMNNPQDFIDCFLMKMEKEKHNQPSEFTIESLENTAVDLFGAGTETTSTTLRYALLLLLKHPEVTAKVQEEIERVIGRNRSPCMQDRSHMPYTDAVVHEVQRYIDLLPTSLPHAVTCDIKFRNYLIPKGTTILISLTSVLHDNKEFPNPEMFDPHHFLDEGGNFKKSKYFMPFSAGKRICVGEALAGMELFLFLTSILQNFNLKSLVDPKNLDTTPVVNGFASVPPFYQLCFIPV
Test: qHTS Assay for Inhibitors and Substrates of Cytochrome P450 2C9 (AID 883); also: nearly all actives have a fitted effect of over 60% in size; also: potency is read from the fitted curve at half-maximal effect
Conditions: recombinant CYP2C9, luciferin-H luminescence, 60 min; series mostly up to 57.1 µM
Summary of the method: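 A luminogenic readout tracked human CYP2C9 (10nM) converting deoxyluciferin (100uM, at KM) in 25mM KPO4 during 60 min at 37C with regenerated NADPH. Values normalized to 57uM sulphaphenazole as complete inhibition.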
In the case of `CO[C@]1(C2=NCCN2)COc2ccccc2O1`, the Potency is reported as “inactive”. In the case of `Cc1c(C(=O)NN2CCOCC2)nn(-c2ccc(Cl)cc2Cl)c1-c1ccc(I)cc1`, the Potency is reported as 6.31 µM (active). In the case of `CCCN(CCC)C[C@@H]1CCCCN1CCNC(=O)N1c2ccccc2C(=O)Nc2cccnc21`, the Potency is reported as “inactive”. For `COc1ccccc1N1CCN(C[C@@H](O)COc2cccc3ccccc23)CC1`, the Potency was “inactive”.

Molecular target: Cytochrome P450 3A4 (Homo sapiens) (UniProt P08684)
Sequence (P08684 whole entry, looked up): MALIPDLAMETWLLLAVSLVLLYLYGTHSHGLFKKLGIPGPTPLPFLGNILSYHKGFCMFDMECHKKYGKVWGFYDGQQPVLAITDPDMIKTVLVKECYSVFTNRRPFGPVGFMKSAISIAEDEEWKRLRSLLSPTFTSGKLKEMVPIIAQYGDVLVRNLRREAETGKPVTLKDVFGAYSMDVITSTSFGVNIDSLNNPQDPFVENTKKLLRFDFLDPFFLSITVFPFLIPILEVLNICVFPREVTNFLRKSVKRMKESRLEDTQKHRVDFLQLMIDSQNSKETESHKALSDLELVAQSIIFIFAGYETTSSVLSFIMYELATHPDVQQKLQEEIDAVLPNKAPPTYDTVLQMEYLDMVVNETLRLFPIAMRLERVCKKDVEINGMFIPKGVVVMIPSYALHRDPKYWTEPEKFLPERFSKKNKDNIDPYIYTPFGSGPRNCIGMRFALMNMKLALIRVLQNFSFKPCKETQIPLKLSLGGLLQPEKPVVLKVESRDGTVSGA
Test: qHTS Assay for Inhibitors and Substrates of Cytochrome P450 3A4 (AID 884); also: nearly all actives have a fitted effect of over 50% in size; also: potency is read from the fitted curve at half-maximal effect
Conditions: recombinant CYP3A4, Luciferin-PPXE luminescence; series mostly up to 57.1 µM
Summary of the method: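 Luminescent readout of luciferin produced by CYP3A4 (20 nM) dealkylation of Luciferin-PPXE, 25 uM (its KM). NADPH-driven reaction ran 60 min at RT after 10 min compound preincubation; data scaled to 57 uM ketoconazole as 100% inhibition.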
In the case of `O=C1C=CC(=O)C2=C1C1c3ccccc3C2c2ccccc21`, the Potency is reported as 39.8 µM (active). In the case of `CCN(CC)CCCCC1CCN(CC(=O)N2c3ccccc3C(=O)Nc3cccnc32)CC1`, the Potency is reported as “inactive”. For `CC1OC(OC2C(CO)OC(OC3C(CO)OC(O)C(O)C3O)C(O)C2O)C(O)C(O)C1NC1C=C(CO)C(O)C(O)C1O` (stereo not drawn), the Potency was “inactive”. With `Fc1ccc(C(c2ccc(F)cc2)N2CCN(C/C=C\c3ccccc3)CC2)cc1` the Potency was “inactive”. For `CC(=O)N(O)[C@@H]1c2cc(C#N)ccc2OC(C)(C)[C@H]1O`, the Potency was “inactive”. For `CC(=O)N(OCc1ccccc1)[C@@H]1c2cc(C#N)ccc2OC(C)(C)[C@H]1O`, the Potency was 15.8 µM (active). For `CN1c2cc3c(cc2N=C(c2ccc(C(=O)O)cc2)c2ccccc21)C(C)(C)CCC3(C)C`, the Potency was “inactive”. In the case of `CCOC(=O)C1CSC(Cc2ccc(OCc3ccc([N+](=O)[O-])cc3)cc2)N1` (stereo not drawn), the Potency is reported as 15.8 µM (active).

Molecular target: Cytochrome P450 3A4 (Homo sapiens) (UniProt P08684)
Test: qHTS Assay for Activators of Cytochrome P450 3A4 (AID 885); also: nearly all actives have a fitted effect of over 65% in size
Conditions: recombinant CYP3A4, Luciferin-PPXE luminescence, 60 min; series mostly up to 57.1 µM
Summary of the method: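 Human CYP3A4 dealkylates Luciferin-PPXE to luciferin, which luciferase detection converts to light. Substrate was at its KM (25uM), buffer 200mM KPO4, reaction 60 min at RT.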
In the case of `c1ccc(N2CCN(Cc3nc4ccccc4[nH]3)CC2)nc1`, the Potency is reported as “inactive”. With `O=C1C=CC(=O)C2=C1C1c3ccccc3C2c2ccccc21` the Potency was “inactive”. For `CCCN(CCC)C[C@@H]1CCCCN1CCNC(=O)N1c2ccccc2C(=O)Nc2cccnc21`, the Potency was “inactive”. In the case of `CCN(CC)C[C@@H]1CCCCN1CC(=O)N1c2ccccc2C(=O)Nc2cccnc21`, the Potency is reported as “inactive”. In the case of `OC(CN1CCNCC1)Cn1c2ccc(Br)cc2c2cc(Br)ccc21` (stereo not drawn), the Potency is reported as “inactive”. With `COc1ccccc1N1CCN(C[C@@H](O)COc2cccc3ccccc23)CC1` the Potency was “inactive”. With `COc1cc(C=O)c([N+](=O)[O-])cc1OC` the Potency was “inactive”. With `COc1ccc2[nH]cc(CC(N)C(=O)O)c2c1` (stereo not drawn) the Potency was “inactive”. In the case of `CC(=O)N(OCc1ccccc1)[C@@H]1c2cc(C#N)ccc2OC(C)(C)[C@H]1O`, the Potency is reported as “inactive”. With `CCOC(=O)C1CSC(Cc2ccc(OCc3ccc([N+](=O)[O-])cc3)cc2)N1` (stereo not drawn) the Potency was “inactive”.

Molecular target: Cytochrome P450 2D6 (Homo sapiens) (UniProt P10635)
Sequence (P10635 whole entry, looked up): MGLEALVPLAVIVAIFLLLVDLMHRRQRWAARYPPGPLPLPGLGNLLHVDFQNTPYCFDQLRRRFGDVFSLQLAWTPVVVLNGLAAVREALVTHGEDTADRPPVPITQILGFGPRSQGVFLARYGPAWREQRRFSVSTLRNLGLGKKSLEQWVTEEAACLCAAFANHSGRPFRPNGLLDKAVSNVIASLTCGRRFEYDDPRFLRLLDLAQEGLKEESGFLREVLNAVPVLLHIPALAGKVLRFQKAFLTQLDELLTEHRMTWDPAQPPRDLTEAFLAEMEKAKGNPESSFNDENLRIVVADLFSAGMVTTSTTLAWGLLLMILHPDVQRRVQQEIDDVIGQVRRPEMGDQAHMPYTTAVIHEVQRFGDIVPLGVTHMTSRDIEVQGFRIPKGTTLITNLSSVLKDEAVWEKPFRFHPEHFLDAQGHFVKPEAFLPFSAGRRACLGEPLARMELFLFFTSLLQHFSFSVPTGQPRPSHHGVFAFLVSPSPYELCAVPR
Test: qHTS Assay for Inhibitors and Substrates of Cytochrome P450 2D6 (AID 891); also: potency is read from the fitted curve at half-maximal effect; nearly all actives have a fitted effect of over 60% in size
Conditions: recombinant CYP2D6, luciferin-ME EGE luminescence; series mostly up to 57.1 µM
Summary of the method: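 Luminescent read-out of luciferin formed by 5 nM human CYP2D6 demethylating 30 uM Luciferin-ME EGE (Km level) over 60 min at room temperature after NADPH regeneration addition. Data normalized to full inhibition by 1.43 uM quinidine.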
For `CCCN(CCC)C[C@@H]1CCCCN1CCNC(=O)N1c2ccccc2C(=O)Nc2cccnc21`, the Potency was 2.51 µM (active). In the case of `CC(=O)Nc1ccc(OC[C@@H](O)CNC(C)C)cc1`, the Potency is reported as 3.16 µM (active). For `N[C@@H](Cn1cc(I)c(=O)n(Cc2ccc(C(=O)O)cc2)c1=O)C(=O)O`, the Potency was 2.51 µM (active).

Molecular target: Cytochrome P450 2C19 (Homo sapiens) (UniProt P33261)
Sequence (P33261 whole entry, looked up): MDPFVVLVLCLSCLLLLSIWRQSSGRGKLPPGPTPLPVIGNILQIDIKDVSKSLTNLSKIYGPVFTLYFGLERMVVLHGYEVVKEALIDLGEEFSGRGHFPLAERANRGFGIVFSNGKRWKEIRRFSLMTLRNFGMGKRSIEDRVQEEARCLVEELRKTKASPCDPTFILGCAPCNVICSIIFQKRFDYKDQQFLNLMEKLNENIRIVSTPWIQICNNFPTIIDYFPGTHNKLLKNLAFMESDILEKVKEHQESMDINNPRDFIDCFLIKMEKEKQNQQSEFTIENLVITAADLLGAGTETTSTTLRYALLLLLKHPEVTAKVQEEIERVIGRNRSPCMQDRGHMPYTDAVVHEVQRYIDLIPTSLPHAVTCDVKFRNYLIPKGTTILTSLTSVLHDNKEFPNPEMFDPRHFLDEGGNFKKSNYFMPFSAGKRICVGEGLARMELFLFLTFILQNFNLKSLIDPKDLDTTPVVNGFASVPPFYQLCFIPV
Test: qHTS Assay for Inhibitors and Substrates of Cytochrome P450 2C19 (AID 899); also: nearly all actives have a fitted effect of over 60% in size; also: potency is read from the fitted curve at half-maximal effect
Conditions: recombinant CYP2C19, luciferin-H EGE luminescence; series mostly up to 57.1 µM
Summary of the method: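 NADPH-dependent conversion of Luciferin-H EGE (10uM, at KM) by 5nM enzyme in 50mM KPO4, 60 min at 37C following 10 min compound preincubation. Stopped with luciferin detection buffer; luminescence read after 20 min.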
With `CCNCCCNCCCNCCCNCC` the Potency was “inactive”. In the case of `Cc1c(C(=O)NN2CCOCC2)nn(-c2ccc(Cl)cc2Cl)c1-c1ccc(I)cc1`, the Potency is reported as 7.94 µM (active). With `CCCN(CCC)C[C@@H]1CCCCN1CCNC(=O)N1c2ccccc2C(=O)Nc2cccnc21` the Potency was 7.94 µM (active). In the case of `Fc1ccc(C(c2ccc(F)cc2)N2CCN(C/C=C\c3ccccc3)CC2)cc1`, the Potency is reported as “inactive”. For `COc1ccccc1N1CCN(C[C@@H](O)COc2cccc3ccccc23)CC1`, the Potency was 6.31 µM (active) and 7.94 µM (active) and 1.58 µM (active). With `CC#C[C@]1(O)CC[C@H]2[C@@H]3CCC4=CC(=O)CCC4=C3[C@H](c3ccc(N(C)C)cc3)C[C@@]21C` the Potency was 7.94 µM (active).

Test system: not listed separately
Test: Confirmation and Secondary Assay for Modulators of Hemoglobin Beta Chain Splicing at IVS2 654 locus (AID 910)
Conditions: HeLa EGFP-654 splicing reporter, GFP fluorescence, 48 h; series mostly up to 46.1 µM
Summary of the method: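 HeLa cells stably carrying EGFP interrupted by mutant beta-globin IVS2-654 intron (CMV-driven) were treated with compound for 2 days at 37C; corrected splicing was scored as total peak GFP intensity per well (488 nm excitation, 500-520 nm emission).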
With `CC(C)(C)NC[C@H](O)c1ccc(O)c(CO)c1` the outcome was “inactive”. For `CC1OC(OC2C(CO)OC(OC3C(CO)OC(O)C(O)C3O)C(O)C2O)C(O)C(O)C1NC1C=C(CO)C(O)C(O)C1O` (stereo not drawn), the outcome was “inactive”. In the case of `CC(=O)N[C@@H](C(=O)O)C(C)(C)SN=O`, the outcome is reported as “inactive”.

Test system: not listed separately
Test: Confirmation and Secondary Assay for Modulators of Hemoglobin Beta Chain Splicing at IVS2 705 locus (AID 930);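 also: HeLa cells stably expressing the EGFP-705 splicing reporter; GFP fluorescence per well restored by corrected splicing of the IVS2-705 intron in EGFP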
Conditions: HeLa EGFP-705 splicing reporter, GFP fluorescence, 48 h; series mostly up to 46.1 µM
Summary of the method: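 HeLa cells stably carrying EGFP interrupted by mutant beta-globin intron 2 (IVS2-705) treated 2 days at 37C with compound; 500 nM antisense PNA as control. Correct splicing read as total peak GFP intensity per well by laser-scanning cytometry.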
With `CC(C)(C)NC[C@H](O)c1ccc(O)c(CO)c1` the outcome was “inactive”. For `CC1OC(OC2C(CO)OC(OC3C(CO)OC(O)C(O)C3O)C(O)C2O)C(O)C(O)C1NC1C=C(CO)C(O)C(O)C1O` (stereo not drawn), the outcome was “inactive”. With `CC(=O)N[C@@H](C(=O)O)C(C)(C)SN=O` the outcome was “inactive”.

Molecular target: Muscarinic acetylcholine receptor M1 (Rattus norvegicus) (UniProt P08482)
Sequence (P08482 whole entry, looked up): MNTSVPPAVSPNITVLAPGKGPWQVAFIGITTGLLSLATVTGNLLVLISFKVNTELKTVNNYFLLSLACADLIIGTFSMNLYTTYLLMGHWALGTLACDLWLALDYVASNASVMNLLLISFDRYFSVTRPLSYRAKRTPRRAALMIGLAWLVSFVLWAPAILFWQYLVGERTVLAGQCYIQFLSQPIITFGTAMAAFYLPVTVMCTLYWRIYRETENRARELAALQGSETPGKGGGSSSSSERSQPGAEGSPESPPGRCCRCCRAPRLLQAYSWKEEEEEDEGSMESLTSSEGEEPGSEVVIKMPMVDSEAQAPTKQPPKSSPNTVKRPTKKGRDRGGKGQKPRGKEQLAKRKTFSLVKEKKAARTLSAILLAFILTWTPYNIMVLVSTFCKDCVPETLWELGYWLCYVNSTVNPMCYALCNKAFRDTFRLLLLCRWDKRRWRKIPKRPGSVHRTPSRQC
Test: qHTS Assay for Antagonists of Acetylcholine Muscarinic M1 Receptor: Measurement of IP-One Response (AID 944); also: nearly all actives have a fitted effect of over 75% in size
Conditions: CHO-M1 cells, IP-One HTRF, antagonist mode; series mostly up to 46.1 µM
Summary of the method: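 Antagonist mode with rat M1 receptor transfected into CHO cells. Compound is added first for 10 min, carbachol at its EC80 follows for 30 min, and lysis reagents then allow TR-FRET detection of accumulated IP1.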
For `CO[C@]1(C2=NCCN2)COc2ccccc2O1`, the Potency was “inactive”. In the case of `COc1ccccc1N1CCN(C[C@@H](O)COc2cccc3ccccc23)CC1`, the Potency is reported as “inactive”. With `CC(=O)N[C@@H](C(=O)O)C(C)(C)SN=O` the Potency was “inactive”.

Molecular target: Pyruvate kinase (Leishmania mexicana) (UniProt Q27686)
Test: qHTS Validation Assay for Inhibitors of Leishmania Mexicana Pyruvate Kinase (AID 945)
Conditions: purified L. mexicana pyruvate kinase, enzyme activity, E451W mutant enzyme; series mostly up to 57.5 µM
Summary of the method: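 Eight-point qHTS titrations in triplicate, data normalized to DMSO neutral control. Reaction: 0.2 nM LmPYK E451W mutant, 0.5 mM PEP, 0.1 mM ADP, 7 mM MgCl2, pH 7.2, one hour at room temperature; luminescent ATP detection.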
With `CO[C@]1(C2=NCCN2)COc2ccccc2O1` the Potency was “inactive”. With `CC(C)(C)NC[C@H](O)c1ccc(O)c(CO)c1` the Potency was “inactive”. In the case of `Fc1ccc(C(c2ccc(F)cc2)N2CCN(C/C=C\c3ccccc3)CC2)cc1`, the Potency is reported as “inactive”. For `COc1ccccc1N1CCN(C[C@@H](O)COc2cccc3ccccc23)CC1`, the Potency was “inactive”. In the case of `CC#C[C@]1(O)CC[C@H]2[C@@H]3CCC4=CC(=O)CCC4=C3[C@H](c3ccc(N(C)C)cc3)C[C@@]21C`, the Potency is reported as “inactive”. For `CC(=O)N[C@@H](C(=O)O)C(C)(C)SN=O`, the Potency was “inactive”.
